Screening data as filed in PubChem.
The list is not random: actives were taken first. Their share in the collection is about 15%.
HCV inh – blocks hepatitis C virus. Huh7.5.1 HCVcc-Cre infection, luciferase reporter, 44 h. AID 651820. Potency, µM (top dose mostly 41.8 µM), hits mostly inhibitors. 340,000 tested, 3.4% active
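Luciferase read-out (15 sec integration) after a 15 min room-temperature substrate step quantifies HCVcc-Cre infection. Cells, 1,000 per well, had compound added 4 h post-plating, then virus at ~0.5 moi, and were cultured 44 h.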
Pf growth 96h – P. falciparum growth inhibition at 96 hours; P. falciparum luciferase reporter growth, 96 h; Potency, µM (highest dose often 28.7 µM), usual class: inhibitors; 320,000 tested, 6.9% active; AID 504834
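96 h incubation, 37 C, 5% CO2, of luciferase-reporter P. falciparum-infected RBCs (2% hematocrit, 0.05% parasitemia final) with test compounds; endpoint luminescence.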
SARS PLpro yeast – inhibitors of SARS-CoV papain-like protease in yeast; AID 485353; 330,000 tested, 0.19% active; Potency, µM (doses to about 32.9 µM), most hits filed as activators; S. cerevisiae expressing SARS-CoV PLpro, growth rescue; calls by dose curve; note: nearly all actives have a fitted effect of over 55% in size
HCMV antiviral – human cytomegalovirus inhibition; activity change, negative = inhibition, % at 57.5 µM; AID 1259415; 410,000 tested, 4.5% active; HFF cells, HCMV-luciferase reporter, 72 h; active compounds read low; in the data active = activity change below about -60%; inconclusive = no clear call, values can overlap the other calls; inactive = above about -39%
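Two compound doses tested in HFFs infected with HCMV-luciferase, MOI 1 PFU/cell, 72 h at 37C. Lysate luminescence read with OneGlo; data normalized against buffer-only and 10uM Salinomycin inhibitor controls.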
Pf growth 48h – P. falciparum growth inhibition at 48 hours (one generation) | P. falciparum luciferase growth in erythrocytes, 48 h | Potency, µM (top dose mostly 28.7 µM), actives largely listed as inhibitors | 310,000 tested, 5.9% active | AID 504832
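First compound was added to culture medium, then infected red cells at 0.1% parasitemia and 2% hematocrit (final). After incubation at 37 C under 5% CO2, luciferase detection reagent was dispensed and light output recorded.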
Sm TGR block – S. mansoni TGR enzyme inhibition | 360,000 tested, 3% active | purified TGR, DTNB reduction, TNB absorbance 405 nm | Potency, µM (series often up to 114 µM), most hits filed as inhibitors | AID 485364; note: nearly all actives have a fitted effect of over 60% in size
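TGR 20 nM + NADPH 100 uM (dispensed conc.), cpd preinc 15 min RT; start with NADPH (500 uM addition) then DTNB (15 mM addition). Kinetic TNB absorbance, 405 nm filter. Four-parameter Hill fit across titration.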
Large screens that a line does not name were inactive; ! = not confirmed by another sample. Unless noted, calls come from the whole dose curve; as a rule, active = well fitted curve in the direction sought with a large enough effect; inconclusive = small, poorly fitted or top-dose-only effect, or another doubt; inactive = no such curve, though single readings can be large; an effect the other way counts as inactive or inconclusive.

C/C(Cl)=C/Cc1c(C)[nH]c2ccc(C)cc2c1=O	Pf growth 48h 0.37µM
CCOC(=O)[C@]12CCC=C1N(CCC1=CCCCC1)C(=O)[C@H](CC(=O)N1CCN(C(=O)c3ccco3)CC1)C2	none (no result: HCV inh, Pf growth 96h, SARS PLpro yeast, Pf growth 48h, Sm TGR block)
O=C(NCc1ccccc1Cl)c1ccc(S(=O)(=O)Nc2cccc(C(F)(F)F)c2)cc1	HCMV antiviral -66
CCOC(=O)C1=C(C)N=C2SC(C(=O)OC)=CC(=O)N2C1c1cc(OC)c(OC)c(OC)c1 (configuration not stated)	Pf growth 48h 4.65µM
Cc1ccc(Cn2nnc3c(=O)[nH]c(C4CCN(C(=O)Cc5ccccc5F)CC4)nc32)cc1	none (no result: HCV inh, Pf growth 96h, SARS PLpro yeast, Pf growth 48h)
CSc1nc(N)nc2c1ncn2CC(=O)N[C@H](C)c1cccc2ccccc12	none (no result: Pf growth 96h, Pf growth 48h, Sm TGR block)
CC1(c2cccc(Br)c2)NC(=O)N(CC(=O)N2CCc3ccccc32)C1=O (configuration not stated)	HCV inh 10µM, Pf growth 96h inconclusive
Cc1cccc(CNC(=O)c2cc3cc(S(=O)(=O)N4CCCCC4)ccc3n2C)c1	none (no result: HCV inh, Pf growth 96h, SARS PLpro yeast, Pf growth 48h)
CCN(c1ccccc1)S(=O)(=O)c1ccc(Cl)c(C(=O)NCC2CCCO2)c1 (configuration not stated)	none
COc1ccc(S(=O)(=O)N2CCN(C(=O)Nc3ccccc3OC)CC2)cc1	Pf growth 48h inconclusive
C[C@H]1C=C(C(=O)NC2CC2)O[C@@H](OCc2ccc(CO)cc2)C1	none
CC1(C)CC(=O)C2=C(C1)OC1=C(C(=O)CC(C)(C)C1)C2c1ccc(O)cc1O	HCV inh inconclusive, Pf growth 96h 10µM, HCMV antiviral -102, Pf growth 48h 12µM, Sm TGR block 22µM
CC(=O)O[C@]1(C(C)=O)CC[C@H]2[C@@H]3C=CC4=CC(=O)C=C[C@]4(C)[C@H]3CC[C@@]21C	Pf growth 96h 4.7µM, Pf growth 48h 12µM
O=S(=O)(c1ccc(F)cc1)N1CCC(n2cnc3ccccc32)CC1	none
Cc1ccccc1NC(=S)NCc1ccccc1	none
CCCCNC(=O)C1(C)CCN1C(=O)c1ccc(C)c(F)c1 (configuration not stated)	none (no result: HCV inh, Pf growth 96h, SARS PLpro yeast, Pf growth 48h, Sm TGR block)
CC(C)(C)NC(=O)NC(=O)COC(=O)CNS(=O)(=O)/C=C/c1ccccc1	none
CC1(C)Cc2c(C#N)c(NC3CCCCC3)nc(-c3ccco3)c2CO1	Pf growth 96h 9.3µM, Pf growth 48h 5.9µM, Sm TGR block 1.8µM (no result: HCMV antiviral)
O=C(CNc1cccc2ccccc12)N/N=C/c1ccc([N+](=O)[O-])o1	HCV inh 10µM, Pf growth 96h 1.17µM, HCMV antiviral -94.9, Pf growth 48h 3.29µM, Sm TGR block inconclusive
CCCSc1oc(-c2cccs2)nc1S(=O)(=O)c1ccc(Cl)cc1	none (no result: HCV inh, Pf growth 96h, SARS PLpro yeast, Pf growth 48h)
CC(C)c1c(C(=O)N/N=C/c2ccoc2)nnn1-c1nonc1N	none
COc1ccc(NS(=O)(=O)c2cc(N/C(=N\S(=O)(=O)c3ccccc3)c3ccc(F)cc3)ccc2Cl)cc1	HCV inh inconclusive, Pf growth 96h 10µM, Pf growth 48h inconclusive
COc1ccc(NC(=O)c2cnn(-c3ccccc3)c2C)cc1OC	none
CSCCC(NS(=O)(=O)c1ccc(C)c(C(=O)O)c1)C(=O)O (configuration not stated)	HCMV antiviral -63.8
Cc1c(Cc2ccccc2)c(=O)oc2c(C)c(OC(C)C(=O)NCC3CCC(C(=O)O)CC3)ccc12 (configuration not stated)	Pf growth 96h 13µM, Pf growth 48h inconclusive
COC(=O)c1ccc(OC(=O)C2CSC3(C)CCC(=O)N23)cc1 (configuration not stated)	Pf growth 48h inconclusive
Cc1nc([N+](=O)[O-])cn1CC(O)c1ccc(-c2ccccc2)cc1 (configuration not stated)	HCV inh inconclusive, Pf growth 48h inconclusive
COc1ccc2nc(NC(=O)CN(c3ccc(C)cc3)S(=O)(=O)c3c(C)nn(C)c3C)sc2c1	HCV inh inconclusive, Pf growth 96h 2.62µM, Pf growth 48h 11.7µM
COCCCn1c(=O)c2sccc2n(Cc2ccc(C)cc2)c1=O	none
CCC(C(=O)NC1CCCC1)n1c(-c2cc3ccccc3[nH]2)nc2ccccc21 (configuration not stated)	none (no result: HCV inh, Pf growth 96h, SARS PLpro yeast, Pf growth 48h, Sm TGR block)
CC(C)CC1NC(=O)N(CC(=O)Nc2ccccc2-c2ccccc2)C1=O (configuration not stated)	Sm TGR block 2.2µM
COc1cccc(CN2CCN(Cc3ccc4c(NC(C)=O)cccc4n3)CC2CCO)c1 (configuration not stated)	Sm TGR block 20µM
